Assay outcomes: PubChem, several laboratories
Calb FLC – C. albicans growth inhibition with fluconazole, primary screen, CaCi-2 strain, Alamar Blue fluorescence. C. albicans CaCi-2 (fluconazole-resistant clinical isolate) + fluconazole, 48 h. growth inhibition, % (concentration not given with the values). actives 0.57% (n = 300,000). AID 1979, 2009;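 active means growth inhibition above about 58% in most replicates, limit read from the data, passing the limit was not always enough; inconclusive means exactly half the replicates above a set limit; inactive means most replicates below a set limit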;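 further: all wells also contain fluconazole at 8 µg/ml as a sub-toxic cotreatment; 0% = median of DMSO wells and 100% = median of geldanamycin control wells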
CSC inhib – cancer stem cell viability inhibitors, primary screen, luminescence; cancer stem cell-like cells viability; inhibition, % at 7.5 µM; actives 1.1% (n = 300,000); in the data active means inhibition above about 75%; inconclusive means no clear call, values can overlap the other calls; tested in HMLE shEcad cells
PP1 inh – PP1-alpha phosphatase inhibitors, primary screen, counter-screen for PP5 inhibitor project, biochemical, fluorescence, OMFP substrate, single point. Serine/threonine-protein phosphatase PP1-alpha catalytic subunit (Homo sapiens), P62136. actives 0.9% (n = 320,000). inhibition, % at 6.7 µM. purified PP1alpha. AID 2235, 2010;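 active means inhibition above the mean inhibition of all tested compounds plus 3 SD, computed separately for each screening campaign, cut at about 15% in these data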
Mdm2 MdmX PPI – inhibitors of human Mdm2-MdmX association, primary screen, cell-based, luminescence, split luciferase, SaOS-2, uHTS. SaOS-2 split-luciferase Mdm2/MdmX complementation. Protein Mdm4 (Homo sapiens) + E3 ubiquitin-protein ligase Mdm2 (Homo sapiens), …. actives 3% (n = 330,000). inhibition, % at 8 µM;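 active means inhibition of at least 50% at 8 µM in the primary screen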
Target sequence (O15151 whole entry, looked up): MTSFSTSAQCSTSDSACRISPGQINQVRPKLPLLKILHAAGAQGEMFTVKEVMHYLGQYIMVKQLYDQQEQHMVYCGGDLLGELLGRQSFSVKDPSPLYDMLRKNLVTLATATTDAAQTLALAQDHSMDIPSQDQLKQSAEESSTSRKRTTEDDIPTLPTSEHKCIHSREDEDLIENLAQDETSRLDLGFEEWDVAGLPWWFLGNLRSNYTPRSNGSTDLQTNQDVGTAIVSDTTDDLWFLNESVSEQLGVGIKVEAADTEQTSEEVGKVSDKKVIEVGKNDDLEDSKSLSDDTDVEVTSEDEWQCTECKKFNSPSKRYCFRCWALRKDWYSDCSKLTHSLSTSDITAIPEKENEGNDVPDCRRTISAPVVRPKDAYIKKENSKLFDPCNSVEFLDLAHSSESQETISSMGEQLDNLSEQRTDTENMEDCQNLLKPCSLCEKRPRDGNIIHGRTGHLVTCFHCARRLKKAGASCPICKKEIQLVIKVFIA
Target sequence (Q00987 whole entry, looked up): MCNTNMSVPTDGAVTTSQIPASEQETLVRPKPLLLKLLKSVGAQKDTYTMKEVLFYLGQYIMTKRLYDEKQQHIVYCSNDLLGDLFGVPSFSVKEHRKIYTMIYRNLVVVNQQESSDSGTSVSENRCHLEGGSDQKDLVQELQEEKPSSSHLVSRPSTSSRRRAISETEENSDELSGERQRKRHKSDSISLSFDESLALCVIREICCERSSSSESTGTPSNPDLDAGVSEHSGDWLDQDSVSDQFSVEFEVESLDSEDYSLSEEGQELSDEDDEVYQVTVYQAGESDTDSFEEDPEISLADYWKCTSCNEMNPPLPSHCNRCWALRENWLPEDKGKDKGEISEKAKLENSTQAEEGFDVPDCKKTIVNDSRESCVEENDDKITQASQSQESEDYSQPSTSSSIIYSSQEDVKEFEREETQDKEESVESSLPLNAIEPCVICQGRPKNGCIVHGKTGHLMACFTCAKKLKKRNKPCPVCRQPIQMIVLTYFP
PP5 inh – PP5 phosphatase inhibitors, primary screen, biochemical, fluorescence | Serine/threonine-protein phosphatase 5 (Homo sapiens), P53041 | purified PP5c, OMFP substrate fluorescence | inhibition, % at 6.7 µM | actives 0.18% (n = 320,000) | AID 1987, 2009;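 active means inhibition above the campaign's mean inhibition across all tested compounds plus 3 SD, cut at about 9.5% in these data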;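 further: 0% = DMSO only and 100% = 100 µM cantharidin control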
Beta cell apopt – inhibitors of cytokine-induced beta cell apoptosis, primary screen, luminescence | INS-1E cytokine-induced death, ATP luminescence, 48 h; percent of positive-control rescue, neutral wells zero | protection from apoptosis, % (no concentration beside the values) | actives 0.8% (n = 300,000) | AID 435005, 2010;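 active means Every replicate reaches about 75%, or at least half do and their mean reaches it too, limit read from the data; inconclusive means At least half of replicates reach the limit but their mean does not; inactive means Under half of replicates reach the limit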;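 further: 0% = cytokine-treated negative control wells and 100% = positive control rescue; higher means more ATP so stronger rescue from cytokine killing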
Mdm2 MdmX conf – Mdm2-MdmX complex disruptors, retested hits, confirmation, luminescence, single concentration. shares compounds with Mdm2 MdmX PPI. Mdm2-MdmX binding, luminescent assay. inhibition, % at 8 µM. actives 55% (n = 10,000); in the data active means inhibition above about 40%
Full FLuc ctr – full-length luciferase signal inhibition, confirmation, counter-screen for Mdm2/MdmX interaction inhibitor project, cell-based, single concentration, SaOS-2; inhibition, % at 8 µM; SaOS-2 full-length luciferase counterscreen, luminescence; actives 77% (n = 6,200); shares compounds with Mdm2 MdmX PPI;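 active means mean inhibition at 8 µM reaching about 37%, which flags the compound as non-specific, limit read from the data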;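 further: p53-null SaOS-2 cells with luciferase driven by a doxycycline-inducible promoter; compound on cells about two nights before reading with doxycycline added after day one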
Active calls of the source: *; ? = inconclusive; . = no result shown. A selection: hits, their analogues and other compounds. The true share with any hit is near 4.9%.

SMILES | Calb FLC | CSC inhib | PP1 inh | Mdm2 MdmX PPI | PP5 inh | Beta cell apopt | Mdm2 MdmX conf | Full FLuc ctr
Clc1ccccc1-c1nnc2sc(-c3ccc4c(c3)OCO4)nn12 | 36.8 | 53.8 | 5.1 | 65.4* | 0.6 | 2.8 | 39.8 | 83.1*
O=C(Cc1c(F)c(F)c(F)c(F)c1F)Nc1nc(-c2ccccc2)cs1 | -17.8 | 83.5* | 14.2 | 57.1* | 6.0 | 5.4 | 39.0 | 83.9*
O=[N+]([O-])c1ccc(/C=N/Nc2ncccc2[N+](=O)[O-])s1 | 1.3 | 10.2 | 0.8 | 4.6 | 2.4 | -37.7 | . | .
Cc1c(C(=O)N2CCN(c3ccccn3)CC2)sc2ncnc(N3CCOCC3)c12 | 4.6 | 2.9 | 2.9 | 8.3 | 2.3 | -4.0 | . | .
C[C@H](NC(=O)c1nc[nH]c1C(=O)N[C@@H](Cc1ccccc1)C(=O)OC(C)(C)C)c1ccccc1 | 11.4 | 48.1 | 11.3 | 50.1* | 7.2 | -8.7 | -3.5 | .
Cc1nn(CC(=O)N(C)C2CCS(=O)(=O)C2)c(C)c1S(=O)(=O)N(C)C (stereo not drawn) | . | . | -5.6 | -17.0 | 1.9 | -0.8 | . | .
COC(=O)c1cc(-c2ccc(OC)c(OC)c2)c2c(=O)[nH]c(=O)n(C)c2n1 | 5.5 | 0.3 | -0.4 | 50.1* | 1.7 | -5.7 | 21.7 | .
CC1(C)CC(=O)c2cn3nc(C(F)(F)F)nc3nc2C1 | -11.7 | -8.9 | -2.7 | -7.6 | -0.1 | -6.7 | . | .
Cc1cccc(CNc2ncnc3ccc(-c4ccc5c(c4)OCCO5)cc23)c1 | . | 12.5 | 0.5 | 66.2* | 0.9 | 108.0* | 33.0 | .
CCN1C(=NCC2CC2)N[C@@H](c2cccc(C(F)(F)F)c2)C(C(=O)OC)=C1C | -8.8 | 4.5 | -3.3 | 27.9 | 1.5 | 7.3 | . | .
COc1cc(C2C(C#N)=C(N)Oc3cc4c(cc32)OCO4)cc(OC)c1OC (stereo not drawn) | 3.3 | 37.8 | -0.4 | 80.7* | 1.8 | 63.8 | 67.7* | 126.1*
CC(C)c1ccc(/C=C/C(=O)Nc2nc3ccc([N+](=O)[O-])cc3s2)cc1 | 29.5 | 36.5 | 0.6 | 56.2* | -0.5 | 15.8 | 15.6 | .
COc1ccc(S(=O)(=O)N2CCC(C(=O)N(CC(C)C)C3CCS(=O)(=O)C3)CC2)cc1OC (stereo not drawn) | -2.1 | -5.1 | -3.3 | 17.2 | -1.3 | -0.8 | . | .
Cc1ccc(-c2nc3ccccc3o2)cc1NC(=S)NC(=O)c1cccs1 | 5.7 | -3.7 | 5.1 | 21.5 | 0.9 | 0.2 | . | .
COc1ccc(S(=O)(=O)N2CCCCCC2)cc1C(=O)N(C)Cc1ccc(C(C)(C)C)cc1 | 3.6 | 12.7 | . | 53.3* | . | 21.6 | 11.5 | .
Cc1nc2c3ccccc3n(Cc3ccccc3F)c2s1 | 57.1 | 27.9 | 2.9 | 4.4 | 0.9 | -16.2 | . | .
COCCN(CCOC)S(=O)(=O)c1ccc(C(=O)Nc2sc3c(c2C(N)=O)CCCCC3)cc1 | -8.7 | . | -5.1 | 81.9* | 2.5 | -8.4 | 56.6* | 116.4*
Cc1ccc(C)c(N=Nc2ccc(O)c3ncccc23)c1 | 107.9* | 103.4* | 3.3 | 97.0* | 0.9 | 88.0* | 96.3* | 50.6*
COc1ccccc1-c1oc2ccccc2c1C#CC1(O)CCCCC1 | . | 65.3 | . | 1.7 | . | -5.8 | . | .
O=C(c1ccc(OC2CCN(CCO)CC2)cc1)N1CCCC1 | -5.8 | -3.5 | -2.3 | -15.2 | 3.8 | . | . | .
CCCCOc1cccc(-c2cc(C(=O)NNC(=S)NCC)c3ccccc3n2)c1 | 32.0 | 12.2 | -1.9 | 45.1 | 0.9 | 24.3 | . | .
COc1cc(NS(C)(=O)=O)ccc1Nc1c2ccccc2nc2ccccc12 | . | 102.0* | 0.7 | 89.2* | 1.5 | 69.1 | 73.2* | 59.4*
CCOc1ccc2c(c1)sc(N)[n+]2Cc1cc(C)cc2cccnc12 | 1.3 | -6.0 | 7.2 | 57.9* | 2.9 | 62.9 | 64.9* | 60.0*
Cc1csc(CNc2ncnc3ccc(-c4ccoc4)cc23)c1 | . | -4.5 | -0.9 | 76.1* | 0.0 | -12.0 | 73.8* | 53.7*
O=C(Nc1cc(=O)[nH]c(=O)[nH]1)c1cc(Cl)ccc1Cl | -12.2 | 49.8 | 0.4 | 64.0* | 1.2 | 19.5 | 55.9* | 58.3*
SMILES | Calb FLC | CSC inhib | PP1 inh | Mdm2 MdmX PPI | PP5 inh | Beta cell apopt | Mdm2 MdmX conf | Full FLuc ctr
COc1ccc(N(Cc2cc3cc(OC)ccc3[nH]c2=O)S(=O)(=O)c2ccc(NC(C)=O)cc2)cc1 | 0.7 | 32.7 | -1.9 | 76.9* | 2.5 | 3.4 | 70.8* | 65.1*
Cc1ccc(NC(=O)C2C3CCCC2C3c2ccccc2)cc1C (stereo not drawn) | -5.3 | -9.4 | -1.9 | 8.7 | -1.0 | -1.7 | . | .
c1ccc(C2=Nn3c(nnc3-c3cc(-c4ccccc4)n[nH]3)SC2)cc1 | -0.7 | 20.1 | 12.8 | 78.5* | 3.7 | . | 21.4 | .
CCN(CC)c1ccc(CNc2nc3ccccc3n2CCN2CCCCC2)cc1 | -27.1 | 78.3* | 0.3 | 89.0* | 3.2 | 87.8* | 48.5* | 76.6*
Cc1cccc(N2CCN(C(=O)Cc3cn(C)c4ccccc34)CC2)c1C | 1.5 | 33.0 | 3.5 | 53.5* | -2.8 | . | 43.0* | 54.8*
COc1ccc(-n2c(SCC(=O)Nc3ncc(Cl)cc3Cl)nc3ccccc32)cc1 | -15.9 | 44.1 | 11.1 | 90.7* | 2.7 | 21.1 | 74.2* | 29.2
Cc1ccc(NC(=O)c2cc(=O)[nH]c3ccccc23)cc1C | -0.6 | . | . | -8.1 | . | . | . | .
Cc1ccc(C(=O)NC2CC(C)(C)NC(C)(C)C2)cc1S(=O)(=O)N1CCCCC1 | -0.7 | 2.1 | -0.1 | 15.0 | -0.5 | 1.3 | . | .
O=[N+]([O-])c1cccc(/C=N/Nc2cc(N3CCOCC3)ncn2)c1 | -2.8 | 2.8 | -3.3 | 59.5* | -3.0 | -11.5 | 32.9 | .
COc1ccc(OC)c(S(=O)(=O)N2CCCC2C(=O)NC(C)c2ccccc2)c1 (stereo not drawn) | -4.3 | -14.2 | -2.2 | 2.7 | 0.4 | 4.4 | . | .
COc1ccc2c(c1)C(=O)C(=O)N2CC1COc2ccccc2O1 (stereo not drawn) | 14.3 | 22.8 | 7.3 | 54.2* | 2.0 | -1.8 | 24.9 | .
